Assay results taken from PubChem BioAssay (EPA / NIEHS).
Inconclusive results are not listed. The source made the active and inactive calls. How the source made its calls, unless noted: active means hit-call score of the fitted dose curve at least 0.9, where 1 is the maximum; inactive means score below 0.9.

Legend:
[1] = molecular target: Myc proto-oncogene protein (Homo sapiens) (UniProt P01106); test: ATG_Myc_CIS: Attagene CIS-FACTORIAL HepG2 Assay for human Myelocytomatosis (Myc) Proto-Oncogene Transcription Factor (AID 2282990); conditions: HepG2, Attagene cis-reporter transcription factor activity; actives raise or lower the signal
Sequence of Myc proto-oncogene protein (Homo sapiens) (P01106 whole entry, looked up): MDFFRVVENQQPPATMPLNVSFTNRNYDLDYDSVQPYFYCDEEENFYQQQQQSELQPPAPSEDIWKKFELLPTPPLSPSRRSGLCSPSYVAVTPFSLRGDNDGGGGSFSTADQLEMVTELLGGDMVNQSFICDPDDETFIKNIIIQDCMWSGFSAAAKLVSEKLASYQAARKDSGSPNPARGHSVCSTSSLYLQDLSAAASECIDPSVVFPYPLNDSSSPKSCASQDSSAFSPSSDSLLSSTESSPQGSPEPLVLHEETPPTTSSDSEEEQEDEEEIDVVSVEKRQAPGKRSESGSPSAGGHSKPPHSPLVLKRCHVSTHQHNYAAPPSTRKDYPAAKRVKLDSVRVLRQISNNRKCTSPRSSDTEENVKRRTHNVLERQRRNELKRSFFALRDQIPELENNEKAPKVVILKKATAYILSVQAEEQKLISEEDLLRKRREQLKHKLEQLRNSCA
Method in brief: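 Transiently transfected HepG2 cells bearing cis-promoter reporter units for endogenous transcription factors; 24 h exposure. Reporter mRNA measured by RT-PCR, 6-FAM primer extension, HpaI cut and capillary electrophoresis; bidirectional fit relative to DMSO.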

[2] = ATG_NF_kB_CIS: Attagene CIS-FACTORIAL HepG2 Assay for human Nuclear Factor Kappa B (NF-kB) (AID 2282991); conditions: HepG2 Attagene cis-factorial NF-kB reporter mRNA; actives raise or lower the signal
Method in brief: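 HepG2, transient multi-reporter transfection, cis promoter elements (endogenous TFs). 24 h exposure. Total RNA → RT → PCR → 6-FAM label → HpaI → CE. Gain/loss vs DMSO.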

[3] = ATG_NRF2_ARE_CIS: Attagene CIS-FACTORIAL HepG2 Assay for human Nuclear Factor Erythroid 2 Related Factor 2 (NFR2) response to Antioxidant Response Elements (ARE) (AID 2282992); conditions: HepG2 Attagene ARE/NRF2 reporter, transcription factor activity; actives raise or lower the signal;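 on AC50: reporter mRNA level measured by RT-PCR and capillary electrophoresis fluorescence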
Method in brief: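 Readout: reporter mRNA quantified by RT-PCR plus FAM-labelled primer extension, HpaI digestion and capillary electrophoresis, 24 h after dosing transfected HepG2 cells. Gain or loss of signal is fitted bidirectionally against DMSO baseline.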

[4] = ATG_Oct_MLP_CIS: Attagene CIS-FACTORIAL HepG2 Assay for human Octamer-Binding Transcription Factor (Oct) (AID 2282993); conditions: HepG2 Attagene cis-factorial Oct reporter, mRNA; actives raise or lower the signal
Method in brief: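 Using HepG2 cells bearing transfected cis-reporter constructs, mRNA induction was read after 24 h by fluorescent RT-PCR and capillary electrophoresis, with DMSO defining baseline for gain- or loss-of-signal fits.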

[5] = molecular target: Cellular tumor antigen p53 (Homo sapiens) (UniProt P04637); test: ATG_p53_CIS: Attagene CIS-FACTORIAL HepG2 Assay for human p53 Transcription Factor (AID 2282994); conditions: HepG2 p53 cis-element reporter, Attagene mRNA; actives raise or lower the signal
Sequence of Cellular tumor antigen p53 (Homo sapiens) (P04637 whole entry, looked up): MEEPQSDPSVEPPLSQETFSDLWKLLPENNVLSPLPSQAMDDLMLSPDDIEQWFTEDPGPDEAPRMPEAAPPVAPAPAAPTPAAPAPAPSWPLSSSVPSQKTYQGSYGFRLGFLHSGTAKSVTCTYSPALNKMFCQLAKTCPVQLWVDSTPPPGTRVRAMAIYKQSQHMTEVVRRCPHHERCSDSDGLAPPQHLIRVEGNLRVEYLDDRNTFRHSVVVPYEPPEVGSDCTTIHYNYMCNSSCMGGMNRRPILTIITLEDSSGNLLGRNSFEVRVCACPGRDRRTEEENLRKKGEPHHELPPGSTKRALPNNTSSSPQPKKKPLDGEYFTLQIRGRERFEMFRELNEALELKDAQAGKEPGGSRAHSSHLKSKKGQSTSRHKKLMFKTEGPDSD
Method in brief: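 Read-out: reporter mRNA by RT-PCR plus capillary electrophoresis with fluorescence detection. Human HepG2 liver cells carried transfected multi-reporter cis-element constructs, dosed 24 h. Gain or loss of signal fitted bidirectionally against DMSO control.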

[6] = BSK_3C_TissueFactor: BioMAP Diversity Plus: 3C Assay for Tissue Factor Biomarker Activity (AID 2282997); conditions: BioMAP 3C HUVEC, tissue factor biomarker readout; actives raise or lower the signal
Method in brief: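 After a 24 h chemical exposure of primary human umbilical vein endothelial cells, Tissue Factor levels were quantified by ELISA.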

[7] = BSK_3C_uPAR: BioMAP Diversity Plus: 3C Assay for Urokinase-type plasminogen activator receptor (uPAR) Biomarker Activity (AID 2282998); conditions: BioMAP 3C HUVEC, uPAR biomarker ELISA; actives raise or lower the signal
Method in brief: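 In this endothelial cell-based assay, human umbilical vein primary cells were treated with chemicals and harvested at 24 h. uPAR was quantified using ELISA, with gains or losses fitted relative to DMSO controls.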

[8] = BSK_3C_VCAM1: BioMAP Diversity Plus: 3C Assay for Vascular cell adhesion molecule 1 (VCAM1) Biomarker Activity (AID 2282999); conditions: BioMAP 3C HUVEC, VCAM1 ELISA, cytokine-stimulated; actives raise or lower the signal
Method in brief: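 HUVEC primary cells, 24 h compound exposure; VCAM-1 by ELISA; gain/loss of signal fitted bidirectionally vs DMSO baseline.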

[9] = BSK_4H_Eotaxin3: BioMAP Diversity Plus: 4H Assay for Eotaxin 3 Biomarker Activity (AID 2283000); conditions: primary human endothelial cells (HUVEC); actives raise or lower the signal;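 on outcome: CCL26 protein level quantified by ELISA in parallel with SRB cytotoxicity check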
Method in brief: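 Chemicals were added to human umbilical vein endothelium cultures, and Eotaxin-3 was quantified by ELISA at 24 h. Values were derived by bidirectional fitting with DMSO serving as negative control and activity baseline.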

[10] = molecular target: human Peroxisome Proliferator-activated Receptor delta (PPARd), PPARD (gene 5467) (UniProt Q03181); test: ATG_PPARd_TRANS: Attagene TRANS-FACTORIAL HepG2 Assay for human Peroxisome Proliferator-activated Receptor delta (PPARd) (AID 2283002; active means hit-call score of the fitted dose curve at least 0.9, where 1 is the maximum)
Sequence of human Peroxisome Proliferator-activated Receptor delta (PPARd), PPARD (gene 5467) (Q03181 whole entry, looked up, the tested form may be a part): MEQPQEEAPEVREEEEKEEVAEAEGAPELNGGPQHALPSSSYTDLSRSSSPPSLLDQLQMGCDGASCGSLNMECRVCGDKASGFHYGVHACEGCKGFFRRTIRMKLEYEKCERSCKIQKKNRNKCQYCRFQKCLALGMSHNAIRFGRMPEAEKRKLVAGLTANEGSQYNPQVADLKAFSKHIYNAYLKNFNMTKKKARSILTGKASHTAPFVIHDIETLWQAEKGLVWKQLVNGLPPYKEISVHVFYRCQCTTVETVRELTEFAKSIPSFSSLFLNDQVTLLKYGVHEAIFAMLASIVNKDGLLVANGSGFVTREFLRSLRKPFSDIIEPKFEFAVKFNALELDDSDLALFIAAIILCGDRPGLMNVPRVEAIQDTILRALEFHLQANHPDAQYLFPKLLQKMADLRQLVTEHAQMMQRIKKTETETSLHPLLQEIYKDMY
Method in brief: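 HepG2 cells transiently transfected with GAL4-UAS multiplexed reporter units driven by exogenous chimeric NR-GAL4 proteins; 24 h compound exposure. Reporter mRNA measured by RT-PCR, 6-FAM primer extension, HpaI digestion and capillary electrophoresis; gain of signal fitted relative to DMSO.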

[11] = read-out: Intercellular Adhesion Molecule 1 (ICAM1), ICAM1 (gene 3383); test: BSK_3C_ICAM1: BioMAP Diversity Plus: 3C Assay for Intercellular Adhesion Molecule 1 (ICAM1) Biomarker Activity (AID 2283003); conditions: primary human endothelial cells (HUVEC); actives raise or lower the signal
Method in brief: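 Using DMSO as baseline, bidirectional curve fitting was applied to ICAM-1 ELISA signals from HUVEC in the 3C system, measured 24 h after compound addition.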

[12] = BSK_3C_Proliferation: Cell Proliferation Assessment in the BioMAP Diversity Plus: 3C Assay (AID 2283006); conditions: primary human endothelial cells (HUVEC);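 on AC50: potency may reflect either rise or fall in cell number versus DMSO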
Method in brief: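 Measured here: sulforhodamine B (0.1%) staining of TCA-fixed sub-confluent umbilical vein endothelial cultures 48 h post-dosing, absorbance 560 nm. DMSO served as negative control and baseline; both signal gain and loss were modelled.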

[13] = molecular target: human RAR-related Orphan Receptor beta (RORb), RORB (gene 6096) (UniProt Q92753); test: ATG_RORb_TRANS: Attagene TRANS-FACTORIAL HepG2 Assay for human RAR-related Orphan Receptor beta (RORb) (AID 2283010; active means hit-call score of the fitted dose curve at least 0.9, where 1 is the maximum)
Sequence of human RAR-related Orphan Receptor beta (RORb), RORB (gene 6096) (Q92753 whole entry, looked up, the tested form may be a part): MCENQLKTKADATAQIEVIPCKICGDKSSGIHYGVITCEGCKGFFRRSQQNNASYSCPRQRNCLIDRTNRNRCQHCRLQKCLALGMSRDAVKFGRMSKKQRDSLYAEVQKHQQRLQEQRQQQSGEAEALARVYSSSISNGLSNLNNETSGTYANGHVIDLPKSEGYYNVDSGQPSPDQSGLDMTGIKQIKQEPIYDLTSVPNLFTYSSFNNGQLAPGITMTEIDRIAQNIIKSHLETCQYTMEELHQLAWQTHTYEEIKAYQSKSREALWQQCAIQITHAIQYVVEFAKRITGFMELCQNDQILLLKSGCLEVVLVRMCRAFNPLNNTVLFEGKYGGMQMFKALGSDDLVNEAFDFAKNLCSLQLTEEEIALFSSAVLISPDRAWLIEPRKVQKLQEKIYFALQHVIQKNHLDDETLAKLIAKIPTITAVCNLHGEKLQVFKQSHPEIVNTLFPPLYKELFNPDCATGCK
Method in brief: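 Multiplexed transcription-factor reporter assay: HepG2 cells transiently carrying NR-Gal4/GAL4-UAS constructs, 24 h treatment, mRNA quantified by RT-PCR plus capillary electrophoresis fluorescence; activity scored as induction over DMSO.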

[14] = molecular target: human RAR-related Orphan Receptor gamma (RORg), RORC (gene 6097) (UniProt P51449); test: ATG_RORg_TRANS: Attagene TRANS-FACTORIAL HepG2 Assay for human RAR-related Orphan Receptor gamma (RORg) (AID 2283011; active means hit-call score of the fitted dose curve at least 0.9, where 1 is the maximum)
Sequence of human RAR-related Orphan Receptor gamma (RORg), RORC (gene 6097) (P51449 whole entry, looked up, the tested form may be a part): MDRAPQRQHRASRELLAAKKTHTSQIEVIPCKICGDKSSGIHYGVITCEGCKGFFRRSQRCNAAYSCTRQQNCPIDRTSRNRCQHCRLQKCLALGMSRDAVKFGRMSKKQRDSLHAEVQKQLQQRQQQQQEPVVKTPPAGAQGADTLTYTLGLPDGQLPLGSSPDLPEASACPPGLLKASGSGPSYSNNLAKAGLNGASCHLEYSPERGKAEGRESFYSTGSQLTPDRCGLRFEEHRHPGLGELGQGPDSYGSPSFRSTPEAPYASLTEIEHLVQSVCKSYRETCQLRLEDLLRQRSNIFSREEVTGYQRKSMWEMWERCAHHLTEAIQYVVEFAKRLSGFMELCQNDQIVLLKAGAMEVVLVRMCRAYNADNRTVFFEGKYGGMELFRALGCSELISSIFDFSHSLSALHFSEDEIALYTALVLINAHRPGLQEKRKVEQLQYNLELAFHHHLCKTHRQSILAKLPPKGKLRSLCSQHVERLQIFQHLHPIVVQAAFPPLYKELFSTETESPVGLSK
Method in brief: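 First, HepG2 liver cells were transfected with GAL4-UAS-driven reporter constructs and the RORg-Gal4 fusion. Next, they were treated with chemical for 24 h. Finally, reporter mRNA was quantified by RT-PCR and capillary electrophoresis, with upward activity fitted against DMSO.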

[15] = molecular target: Peroxisome proliferator-activated receptor gamma (Homo sapiens) (UniProt P37231); test: ATG_PPARg_TRANS: Attagene TRANS-FACTORIAL HepG2 Assay for human Peroxisome Proliferator-activated Receptor-gamma (PPARg) (AID 2283007; active means hit-call score of the fitted dose curve at least 0.9, where 1 is the maximum)
Sequence of Peroxisome proliferator-activated receptor gamma (Homo sapiens) (P37231 whole entry, looked up): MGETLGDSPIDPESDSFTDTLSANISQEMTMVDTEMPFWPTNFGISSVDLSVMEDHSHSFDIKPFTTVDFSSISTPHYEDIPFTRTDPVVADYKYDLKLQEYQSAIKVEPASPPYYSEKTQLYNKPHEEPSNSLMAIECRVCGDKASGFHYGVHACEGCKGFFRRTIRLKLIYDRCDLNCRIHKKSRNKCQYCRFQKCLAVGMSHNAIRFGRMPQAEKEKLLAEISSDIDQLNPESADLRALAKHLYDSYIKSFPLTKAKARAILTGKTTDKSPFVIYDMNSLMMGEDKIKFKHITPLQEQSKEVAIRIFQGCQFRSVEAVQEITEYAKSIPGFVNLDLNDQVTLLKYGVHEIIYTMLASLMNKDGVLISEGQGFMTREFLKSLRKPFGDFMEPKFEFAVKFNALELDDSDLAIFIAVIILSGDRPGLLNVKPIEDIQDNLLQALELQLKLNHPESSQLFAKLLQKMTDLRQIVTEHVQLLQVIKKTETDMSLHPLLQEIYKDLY
Method in brief: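 Multiplexed reporter transcription units in HepG2, 24 h dosing, reporter transcripts quantified by fluorescent RT-PCR and capillary electrophoresis. Increase over DMSO scored.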

[16] = molecular target: Nuclear receptor subfamily 1 group I member 2 (Homo sapiens) (UniProt O75469); test: ATG_PXR_TRANS: Attagene TRANS-FACTORIAL HepG2 Assay for human Pregnane X Receptor (PXR) (AID 2283008; active means hit-call score of the fitted dose curve at least 0.9, where 1 is the maximum)
Sequence of Nuclear receptor subfamily 1 group I member 2 (Homo sapiens) (O75469 whole entry, looked up, the tested form may be a part): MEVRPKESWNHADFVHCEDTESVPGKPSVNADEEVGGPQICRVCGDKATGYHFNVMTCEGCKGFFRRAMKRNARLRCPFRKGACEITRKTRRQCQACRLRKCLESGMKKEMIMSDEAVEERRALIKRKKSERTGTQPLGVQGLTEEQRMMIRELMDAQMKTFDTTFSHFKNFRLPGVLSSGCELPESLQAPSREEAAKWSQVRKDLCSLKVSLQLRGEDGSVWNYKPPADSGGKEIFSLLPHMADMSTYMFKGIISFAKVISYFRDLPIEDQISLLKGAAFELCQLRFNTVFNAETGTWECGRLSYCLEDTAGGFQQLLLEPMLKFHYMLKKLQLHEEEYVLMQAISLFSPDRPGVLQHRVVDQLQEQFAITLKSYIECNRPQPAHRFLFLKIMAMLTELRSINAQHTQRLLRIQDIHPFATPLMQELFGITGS
Method in brief: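 Trans-factorial format: exogenous NR-Gal4 fusion activity, not endogenous factor, in transfected human HepG2 liver cells. After 24 h dosing, RNA isolated, reverse-transcribed, amplified and resolved by capillary electrophoresis; induction scored versus DMSO.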

[17] = molecular target: human Peroxisome Proliferator-activated Receptor alpha (PPARa), PPARA (gene 5465) (UniProt Q07869); test: ATG_PPARa_TRANS: Attagene TRANS-FACTORIAL HepG2 Assay for human Peroxisome Proliferator-activated Receptor alpha (PPARa) (AID 2283001; active means hit-call score of the fitted dose curve at least 0.9, where 1 is the maximum)
Sequence of human Peroxisome Proliferator-activated Receptor alpha (PPARa), PPARA (gene 5465) (Q07869 whole entry, looked up, the tested form may be a part): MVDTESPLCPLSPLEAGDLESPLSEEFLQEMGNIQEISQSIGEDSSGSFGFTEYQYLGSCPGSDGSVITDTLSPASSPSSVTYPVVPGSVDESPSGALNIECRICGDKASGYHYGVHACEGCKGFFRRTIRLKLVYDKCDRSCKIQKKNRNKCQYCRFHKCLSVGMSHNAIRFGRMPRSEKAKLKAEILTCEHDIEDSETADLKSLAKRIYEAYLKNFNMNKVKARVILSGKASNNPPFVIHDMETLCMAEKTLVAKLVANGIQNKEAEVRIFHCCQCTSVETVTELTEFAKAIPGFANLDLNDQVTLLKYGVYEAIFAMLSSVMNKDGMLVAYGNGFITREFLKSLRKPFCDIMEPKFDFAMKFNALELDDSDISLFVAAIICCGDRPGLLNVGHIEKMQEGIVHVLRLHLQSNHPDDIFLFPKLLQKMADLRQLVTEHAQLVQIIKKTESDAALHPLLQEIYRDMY
Method in brief: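 Transient HepG2 transfection, GAL4-UAS reporters, NR-Gal4 chimeras; 24 h compound exposure. Readout: reporter transcripts by RT-PCR, 6-FAM primer extension, HpaI digest, capillary electrophoresis. Positive direction vs DMSO baseline.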

[18] = molecular target: human Retinoic Acid Receptor beta (RARb), RARB (gene 5915) (UniProt P10826); test: ATG_RARb_TRANS: Attagene TRANS-FACTORIAL HepG2 Assay for human Retinoic Acid Receptor beta (AID 2283004; active means hit-call score of the fitted dose curve at least 0.9, where 1 is the maximum)
Sequence of human Retinoic Acid Receptor beta (RARb), RARB (gene 5915) (P10826 whole entry, looked up): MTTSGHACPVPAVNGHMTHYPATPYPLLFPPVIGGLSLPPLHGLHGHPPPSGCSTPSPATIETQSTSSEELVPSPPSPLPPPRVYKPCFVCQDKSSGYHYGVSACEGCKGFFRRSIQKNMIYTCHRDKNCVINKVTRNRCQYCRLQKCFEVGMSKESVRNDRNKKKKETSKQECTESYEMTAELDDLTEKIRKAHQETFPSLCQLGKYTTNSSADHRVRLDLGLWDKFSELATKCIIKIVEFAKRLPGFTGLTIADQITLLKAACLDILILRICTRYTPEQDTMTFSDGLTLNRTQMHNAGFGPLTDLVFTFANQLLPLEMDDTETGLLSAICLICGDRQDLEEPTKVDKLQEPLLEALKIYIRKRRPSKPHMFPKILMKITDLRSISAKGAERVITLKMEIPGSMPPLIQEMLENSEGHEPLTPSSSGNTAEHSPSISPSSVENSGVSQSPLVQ
Method in brief: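 Transient transfection of HepG2 with multiple reporter units → chemical dosing, 24 h → total RNA isolation → RT with oligo(dT) → reporter-specific PCR, 6-FAM primer extension, HpaI digest → capillary electrophoresis. Positive direction vs DMSO control.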

SMILES: COc1cc(C=O)ccc1O
- outcome [1]: inactive
- outcome [2]: inactive
- outcome [3]: inactive
- outcome [4]: inactive
- outcome [5]: inactive
- outcome [6]: inactive
- outcome [7]: inactive
- outcome [8]: inactive
- outcome [9]: inactive
- outcome [10]: inactive
- outcome [11]: inactive
- outcome [12]: inactive
- outcome [13]: inactive
- outcome [14]: inactive

SMILES: CCc1c(C(=O)NN2CCCCC2)nn(-c2ccc(Cl)cc2Cl)c1-c1ccc(Br)cc1
- outcome [1]: inactive
- outcome [2]: inactive
- AC50 [3]: 1.53 µM (active)
- outcome [4]: inactive
- outcome [5]: inactive
- AC50 [7]: 6.7 µM (active)
- AC50 [8]: 11.1 µM (active)
- AC50 [9]: 8.48 µM (active)
- outcome [10]: inactive
- outcome [11]: inactive
- AC50 [12]: 6.79 µM (active)
- AC50 [15]: 0.0976 µM (active)
- outcome [16]: inactive

SMILES: CC(CO)OC(C)CO (centres undefined) (tested in a mixture with another compound)
- outcome [1]: inactive
- outcome [2]: inactive
- outcome [3]: inactive
- outcome [5]: inactive
- outcome [6]: inactive
- outcome [7]: inactive
- outcome [8]: inactive
- outcome [9]: inactive
- outcome [17]: inactive
- outcome [11]: inactive
- outcome [12]: inactive
- outcome [16]: inactive

SMILES: CC1(C)CC(N=C=O)CC(C)(CN=C=O)C1 (centres undefined)
- outcome [1]: inactive
- outcome [2]: inactive
- outcome [3]: inactive
- outcome [4]: inactive
- outcome [5]: inactive
- outcome [7]: inactive
- outcome [8]: inactive
- outcome [9]: inactive
- outcome [11]: inactive
- outcome [12]: inactive
- outcome [14]: inactive

SMILES: O=[N+]([O-])C(CO)(CO)CO
- outcome [1]: inactive
- outcome [2]: inactive
- outcome [3]: inactive
- outcome [4]: inactive
- outcome [5]: inactive
- outcome [7]: inactive
- outcome [8]: inactive
- outcome [9]: inactive
- outcome [11]: inactive
- outcome [18]: inactive
- outcome [12]: inactive
- outcome [15]: inactive
- outcome [14]: inactive

SMILES: CCCCCCCC=O
- outcome [1]: inactive
- outcome [2]: inactive
- outcome [3]: inactive
- outcome [5]: inactive
- outcome [6]: inactive
- outcome [7]: inactive
- outcome [8]: inactive
- outcome [9]: inactive
- outcome [17]: inactive
- outcome [10]: inactive
- outcome [11]: inactive
- outcome [12]: inactive
- AC50 [15]: 100 µM (active)
- outcome [16]: inactive
- outcome [13]: inactive

SMILES: Cc1ccc2ncccc2c1
- outcome [1]: inactive
- outcome [2]: inactive
- outcome [3]: inactive
- outcome [5]: inactive
- outcome [7]: inactive
- outcome [8]: inactive
- outcome [9]: inactive
- outcome [17]: inactive
- outcome [11]: inactive
- outcome [18]: inactive
- outcome [12]: inactive
- outcome [15]: inactive
- outcome [14]: inactive

SMILES: CN[C@H]1CC[C@@H](c2ccc(Cl)c(Cl)c2)c2ccc(S(N)(=O)=O)cc21
- outcome [1]: inactive
- outcome [2]: inactive
- outcome [3]: inactive
- outcome [5]: inactive
- AC50 [6]: 33.4 µM (active)
- AC50 [7]: 14.3 µM (active)
- AC50 [8]: 30.4 µM (active)
- AC50 [9]: 15.2 µM (active)
- outcome [10]: inactive
- AC50 [11]: 30.9 µM (active)
- AC50 [12]: 6.14 µM (active)
- outcome [15]: inactive
- outcome [16]: inactive
